# High-throughput results deposited in PubChem BioAssay by ICCB-Longwood Screening Facility, Harvard Medical School.
# Many of the other results were omitted from the sample, so hits are more common in it than they were.
# MgrA-DNA mod = alters Staphylococcus aureus MgrA binding to DNA | fluorescence polarization | inhibition, % (concentration not given with the values) | hit rate 0.13% among 84,000 | AID 602314; in the data active = inhibition above about 30%, passing the limit was not always enough;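 also: 0% = protein plus DNA without compound and 100% = DNA alone without protein; higher means less MgrA bound to DNA so lower polarization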
# Numbers without * were called inactive.
SMILES,MgrA-DNA mod
CN1C(=O)NC(=O)/C(=C/c2ccco2)C1=O,12
CN1CCc2[nH]c(=S)c(C#N)c(-c3ccccc3)c2C1,10
COc1ccc(-n2c(C)cc(/C=C3/C(=O)NC(=O)N(Cc4ccco4)C3=O)c2C)cc1,7
O=C1NC(=S)N(c2ccccc2)C(=O)/C1=C/C=C/c1ccco1,80*
O=[N+]([O-])c1ccc(N2CCCC2)c2nonc12,52*
C1=CCC2NC(C1)Cc1ccccc12 (configuration not stated),-4
CN1C(=O)NC(=O)/C(=C\c2ccc(OCc3ccc(C(=O)O)cc3)c(Br)c2)C1=O,14
CN1CCc2nc3sc4c(=O)[nH]c(=O)[nH]c4c3cc2C1,1
CCCC1=C(C(=O)OCC)C2(C(=O)Nc3ccccc32)C(C(=O)OCC)=C(N)O1 (configuration not stated),-1
O=c1[nH]ncc(Cl)c1Cl,0
CN1CCc2c(C#N)c(Cl)nc(NCc3ccccc3)c2C1,-1
Cc1cc(OCC(=O)NC2CCCC(C)C2C)c2c3c(c(=O)oc2c1)CCCC3 (configuration not stated),-1
COC(=O)C1=CN2C(C=C1)C(C(=O)OC)(C(=O)OC)[C@@H](c1cccnc1)[C@@H]2C#N (some centres not stated),52*
CC1O[C@@H](O[C@@H]2C=C3CCC4C(CC[C@]5(C)[C@@H](c6ccc(=O)oc6)CC[C@]45O)[C@@]3(C)CC2)C(O)[C@@H](O)[C@H]1O (some centres not stated),2
CC(C)(C)c1ccc(/C=C2\C(=O)C3CCN2CC3)cc1,0
